CCHFV vOTU inh – CCHFV vOTU protease inhibition; Pep-AMC fluorescence; inhibition, % at 11.5 µM; hit rate 0.55% among 370,000; AID 651958; in the data active means inhibition above about 30%; further: 0% = vehicle wells with enzyme and 100% = no enzyme wells
GDH-TPI counter-1 – counter-screen for M. tuberculosis FBA inhibitors: GDH-TPI coupled enzymes | hit rate 1.2% among 360,000 | GDH-TPI coupled enzyme counterscreen, NADH absorbance | AID 588335 | inhibition, % at 4.8 µM; in the data active means inhibition above about 30%;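 further: 0% = DMSO wells and 100% = wells lacking the enzyme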
RecA splice inh – blocks M. tuberculosis RecA intein splicing; hit rate 0.75% among 290,000; cell-free RecA intein splicing, fluorescence; P9WHJ3; inhibition, % (concentration not given with the values); AID 2221; in the data active means inhibition above about 30%;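 further: 0% = vehicle wells and 100% = reference inhibitor control wells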
Target sequence (P9WHJ3 whole entry, looked up, canonical isoform): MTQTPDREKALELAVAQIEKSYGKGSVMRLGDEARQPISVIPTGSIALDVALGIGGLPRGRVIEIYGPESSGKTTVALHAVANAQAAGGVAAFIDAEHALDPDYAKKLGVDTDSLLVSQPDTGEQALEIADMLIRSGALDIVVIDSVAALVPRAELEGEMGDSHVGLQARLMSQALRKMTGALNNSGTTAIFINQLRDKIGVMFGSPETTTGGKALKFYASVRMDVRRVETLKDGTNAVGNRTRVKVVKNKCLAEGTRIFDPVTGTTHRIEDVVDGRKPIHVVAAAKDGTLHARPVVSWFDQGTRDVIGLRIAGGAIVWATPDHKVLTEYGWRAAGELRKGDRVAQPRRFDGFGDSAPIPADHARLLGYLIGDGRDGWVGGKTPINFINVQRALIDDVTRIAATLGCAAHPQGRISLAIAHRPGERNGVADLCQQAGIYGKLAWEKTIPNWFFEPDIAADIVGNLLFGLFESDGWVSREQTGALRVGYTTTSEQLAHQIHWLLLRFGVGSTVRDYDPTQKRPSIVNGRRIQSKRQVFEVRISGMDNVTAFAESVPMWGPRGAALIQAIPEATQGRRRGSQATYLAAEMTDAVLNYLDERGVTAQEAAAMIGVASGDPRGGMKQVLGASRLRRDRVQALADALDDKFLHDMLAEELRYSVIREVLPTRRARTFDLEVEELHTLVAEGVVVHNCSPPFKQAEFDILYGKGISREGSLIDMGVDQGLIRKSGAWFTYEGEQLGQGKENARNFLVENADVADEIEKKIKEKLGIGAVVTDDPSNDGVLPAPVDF
FBA Mtb inh – inhibits M. tuberculosis FBA enzyme. inhibition, % at 1 µM. hit rate 2.3% among 360,000. P9WQA3. purified M. tuberculosis FBA, fluorescence read-out;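 further: 0% = vehicle and 100% = reference inhibitor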
Mtb FBA inh conf – confirmation of M. tuberculosis fructose-bisphosphate aldolase inhibitors | shares compounds with FBA Mtb inh | purified M. tuberculosis FBA, fluorescence read-out | inhibition, % at 1 µM | hit rate 78% among 5,600 | AID 651616;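 further: 0% = vehicle wells and 100% = reference inhibitor wells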
GDH-TPI counter-2 – inhibits GDH-TPI coupling enzymes, flagging Mtb FBA hits; shares compounds with FBA Mtb inh; GDH-TPI coupled enzyme counterscreen, fluorescence; inhibition, % at 1 µM; hit rate 81% among 5,600; AID 652141; in the data active means inhibition above about 10%
GDH-TPI dose – counter-screen for M. tuberculosis FBA inhibitors: GDH-TPI dose response; shares compounds with FBA Mtb inh; AID 652145; hit rate 79% among 170; GDH-TPI coupled enzyme assay, fluorescence, artifact counterscreen; IC50, µM; call rule not given here
Starred values were filed as active, the others as inactive. Shown are actives, neighbours in structure and some others; about 4.2% of the full set was active somewhere. Unless noted, no stated cut-off is given here; in the data, active means inhibition above about 27%; inactive means the rest.

For CCOc1ccc(NC(=O)c2ccc(NC(=O)c3cn4c5c(c(N6CCN(C)CC6)c(F)cc5c3=O)OCC4C)cc2)cc1 (centres undefined) the results were CCHFV vOTU inh -26, GDH-TPI counter-1 2, RecA splice inh 0 and FBA Mtb inh 8.
For Cn1nnc2c(NCc3ccco3)nccc21 the results were CCHFV vOTU inh -10, GDH-TPI counter-1 -3, RecA splice inh 0, FBA Mtb inh 64*, Mtb FBA inh conf 53* and GDH-TPI counter-2 43*.
`COc1ccc(NS(=O)(=O)c2cccc(C(=O)NNC(=O)CNC(=O)c3cccc(C)c3)c2)cc1` gave CCHFV vOTU inh 3, GDH-TPI counter-1 1, RecA splice inh 1 and FBA Mtb inh 0.
For O=C(CSc1cn[nH]n1)Nc1ccc(O)c(C(=O)O)c1 the results were CCHFV vOTU inh -26, GDH-TPI counter-1 -7, RecA splice inh 0, FBA Mtb inh 31*, Mtb FBA inh conf 2 and GDH-TPI counter-2 2.
Screening Brc1c(CSc2nc3ccccc3o2)nc2ncccn12 returned CCHFV vOTU inh -26, GDH-TPI counter-1 12, RecA splice inh -2, FBA Mtb inh 63*, Mtb FBA inh conf 63* and GDH-TPI counter-2 43*.
`CCC(C)(C)NC(=O)CN(C(=O)CCC(=O)Nc1nccs1)c1ccccc1C` gave CCHFV vOTU inh 1, GDH-TPI counter-1 11, RecA splice inh -3 and FBA Mtb inh 1.
Oc1ccc(-c2cn3ccccc3n2)cc1 was read as CCHFV vOTU inh -21, GDH-TPI counter-1 17, RecA splice inh -1, FBA Mtb inh 57*, Mtb FBA inh conf -6 and GDH-TPI counter-2 -5.
For Cc1ccc(S(=O)(=O)Nc2nc(-c3ccccc3)cs2)cc1 the results were CCHFV vOTU inh 5, GDH-TPI counter-1 -3, RecA splice inh 1 and FBA Mtb inh -1.
`c1ccc(-c2nc3ccccn3c2-c2ccccc2)cc1` gave CCHFV vOTU inh -15, GDH-TPI counter-1 16, RecA splice inh 14, FBA Mtb inh 29*, Mtb FBA inh conf 0 and GDH-TPI counter-2 -3.
CN1CCc2c(C#N)c(Cl)nc(Cl)c2C1 was read as CCHFV vOTU inh -38, GDH-TPI counter-1 13, RecA splice inh -6, FBA Mtb inh 68*, Mtb FBA inh conf 4 and GDH-TPI counter-2 -2.
`COc1ccc(C#CCN(C)/C(N)=N/C(=O)OCc2ccccc2)cc1` gave CCHFV vOTU inh -3.
C(=C\c1ccc2nncn2c1)/c1ccccc1 was read as CCHFV vOTU inh -11, GDH-TPI counter-1 13, FBA Mtb inh 50*, Mtb FBA inh conf 11 and GDH-TPI counter-2 -3.
For CC(=O)Nc1cccc2c1C(=O)NC2=O the results were CCHFV vOTU inh -10, GDH-TPI counter-1 2, RecA splice inh -1, FBA Mtb inh 28*, Mtb FBA inh conf 54* and GDH-TPI counter-2 43*.
`Cn1cc(-c2cccc3nncn23)cn1` gave CCHFV vOTU inh -1, GDH-TPI counter-1 15 and FBA Mtb inh 6.
Cc1cc(-c2ccccc2)c2nncn2n1 was read as CCHFV vOTU inh -16, GDH-TPI counter-1 -3, RecA splice inh -3, FBA Mtb inh 45*, Mtb FBA inh conf active and GDH-TPI counter-2 active.
`COc1cccc(NC(=O)CCC2CCN(C(=O)c3ccc(C(C)=O)s3)CC2)c1` gave CCHFV vOTU inh 1, GDH-TPI counter-1 2, RecA splice inh -2 and FBA Mtb inh -1.
For CN(CCOc1ccccc1)CCOc1ccccc1 the results were CCHFV vOTU inh 5, GDH-TPI counter-1 -4, RecA splice inh -1 and FBA Mtb inh 2.
`O=c1[nH]c2cc3c(cc2cc1C(c1nnnn1Cc1ccccc1)N1CCCCCC1)OCCO3` (centres undefined) gave CCHFV vOTU inh -8, GDH-TPI counter-1 4, RecA splice inh -3 and FBA Mtb inh 18.
Screening Cc1c(C)c2ccc(OCC(=O)N(C)C)c(C)c2oc1=O returned CCHFV vOTU inh -30, GDH-TPI counter-1 12, RecA splice inh -4, FBA Mtb inh 79*, Mtb FBA inh conf 148* and GDH-TPI counter-2 125*.
CCN1CCN(C(=O)c2cn(CCOC)c(=O)c3c2c2ccccc2n3C)CC1 was read as CCHFV vOTU inh -24, GDH-TPI counter-1 20, RecA splice inh 1, FBA Mtb inh 48*, Mtb FBA inh conf 171* and GDH-TPI counter-2 129*.
Cc1ccc(C(=O)C(C)Oc2ccc3ccc(=O)oc3c2)cc1 (centres undefined) was read as CCHFV vOTU inh -10, GDH-TPI counter-1 3, RecA splice inh 2 and FBA Mtb inh 2.
For O=C(O)[C@@H]1CCCN1C(=O)COc1ccc2c3c(c(=O)oc2c1)CCC3 the results were CCHFV vOTU inh -3, GDH-TPI counter-1 15, FBA Mtb inh 42*, Mtb FBA inh conf 92* and GDH-TPI counter-2 68*.
For CC(C)(C)c1csc(NC(=O)c2ccccc2O)n1 the results were CCHFV vOTU inh -34, GDH-TPI counter-1 23, RecA splice inh 1, FBA Mtb inh 37*, Mtb FBA inh conf 43* and GDH-TPI counter-2 36*.
`Cc1cccc2cc(C#N)c(NCCNS(=O)(=O)c3ccc4c(c3)OCCO4)nc12` gave CCHFV vOTU inh -9, GDH-TPI counter-1 16, RecA splice inh -3, FBA Mtb inh 47*, Mtb FBA inh conf 125* and GDH-TPI counter-2 93*.
For COc1ccc(-c2c[n+]3c4n2CCCCC4=C(c2ccc(Br)cc2)C3)cc1 the results were CCHFV vOTU inh -6, GDH-TPI counter-1 8, RecA splice inh 24, FBA Mtb inh 75*, Mtb FBA inh conf 136* and GDH-TPI counter-2 105*.
Screening COc1cc(OC)c(NC(=O)Nc2ccc(OC)c(OC)c2)cc1Cl returned CCHFV vOTU inh -12, GDH-TPI counter-1 12, RecA splice inh 0 and FBA Mtb inh 2.
O=C(CCCc1nc(-c2ccc(Cl)cc2)no1)NC1CCCCC1 was read as CCHFV vOTU inh 8, GDH-TPI counter-1 -3, RecA splice inh -2 and FBA Mtb inh 0.
O=c1[nH]c(N/N=C/c2ccccc2)nc2ccccc12 was read as CCHFV vOTU inh -78, GDH-TPI counter-1 15, RecA splice inh -6, FBA Mtb inh 56*, Mtb FBA inh conf -5 and GDH-TPI counter-2 -5.
COc1ccc(CN2CCNC(=O)C2CC(=O)NCC2CCOCC2)c(F)c1 (centres undefined) was read as CCHFV vOTU inh 27, GDH-TPI counter-1 -2, RecA splice inh 0 and FBA Mtb inh -2.
COC(=O)c1c(C(=O)OC)n(CCCN)c2ccc(C)cc12 was read as CCHFV vOTU inh -42, GDH-TPI counter-1 1, RecA splice inh 9, FBA Mtb inh 98*, Mtb FBA inh conf 100* and GDH-TPI counter-2 63*.
For CCc1cc(=O)oc2c(C)c(OCC(=O)NCC3CCC(C(=O)O)CC3)ccc12 (centres undefined) the results were CCHFV vOTU inh -7, GDH-TPI counter-1 17, RecA splice inh 2 and FBA Mtb inh 15.
